# Among all 16,000 compounds or so, about 5,100 (32%) were called active. About 25% were inconclusive and are not listed. Some of the results follow. Unmarked numbers belong to inactive results. Calls come from the whole dose curve; as a rule, active = well fitted curve in the direction sought with a large enough effect; inconclusive = small, poorly fitted or top-dose-only effect, or effect the other way; inactive = no such curve, though single readings can be large or run the other way.
# Biological target: Cytochrome P450 3A4 (Homo sapiens) (UniProt P08684)
# Sequence (P08684 whole entry, looked up): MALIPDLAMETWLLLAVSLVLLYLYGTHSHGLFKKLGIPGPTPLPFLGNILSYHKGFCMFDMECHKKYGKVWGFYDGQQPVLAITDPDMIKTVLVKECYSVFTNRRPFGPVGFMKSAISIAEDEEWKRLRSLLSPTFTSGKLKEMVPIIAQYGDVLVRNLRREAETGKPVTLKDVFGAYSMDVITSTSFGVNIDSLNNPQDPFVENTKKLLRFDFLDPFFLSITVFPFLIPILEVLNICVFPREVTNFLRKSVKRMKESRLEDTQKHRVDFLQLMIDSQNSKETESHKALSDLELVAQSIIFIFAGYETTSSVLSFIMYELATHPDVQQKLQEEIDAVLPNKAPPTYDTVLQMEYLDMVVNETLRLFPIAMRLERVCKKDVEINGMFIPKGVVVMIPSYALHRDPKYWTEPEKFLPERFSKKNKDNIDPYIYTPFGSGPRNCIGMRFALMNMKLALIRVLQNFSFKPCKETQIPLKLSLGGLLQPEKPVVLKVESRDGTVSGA
# Assay: Cytochrome panel assay with activity outcomes
# Details: recombinant CYP, pro-luciferin dealkylation, luminescence, p450-cyp3a4; series mostly up to 57.1 µM; activity, negative = inhibition: at the top concentration
# % is set by controls: 0 for no effect and ±100 for the full control effect.
SMILES,"activity, negative = inhibition",AC50
CCCN1CCC[C@@H]2Cc3nc(N)ncc3C[C@H]21,-16.7%,
C[C@@H]1O[C@H](C[N+](C)(C)C)CS1,-2.37%,
NP(N)(=O)NC(=O)c1ccc(F)cc1,-7.05%,
C[C@@H]1Cc2cc3c(cc2C(c2ccc(N)cc2)=NN1)OCO3,,2.51 µM (active)
NCCc1c[nH]c2ccc(O)cc12,-20.5% [at 25.6 µM],
Cc1ccc(N(C)C(=O)Oc2cccc3ccc(C)nc23)cc1,,15.8 µM (active)
Cn1c(O)c(C(c2ccccn2)c2c(O)n(C)c(=S)[nH]c2=O)c(=O)[nH]c1=S,-8.62%,
CCCc1cc2c(n1Cc1cccc(Cl)c1)C(C)C1CN(C(=O)c3ccccc3)C(C)(C(=O)OC)C21 (configuration not stated),,5.01 µM (active)
C=C(C)c1ccccc1 (tested in a mixture with another compound),-22.2% [at 11.4 µM],
COC(=O)N1CCC2(CCCN(C)C2)CC1,-17.8%,
CC(C)COC(=O)OCN1C(=O)CN(CCN2CC(=O)N(COC(=O)OCC(C)C)C(=O)C2)CC1=O,,25.1 µM (active)
CCC/C=C(\CCC)C(NP(=O)(c1ccccc1)c1ccccc1)c1ccccc1 (configuration not stated),,6.31 µM (active)
CCOC(=O)N(c1ccccc1)P1(=S)OCCO1,-25.1% [at 11.4 µM],
NC[C@@H](O)CSP(=O)(O)O,2.73% [at 11.4 µM],
NNC(=O)c1ccc(O)cc1,,5.01 µM (active)
COC(=O)[C@@H]1[C@@H]2C[C@H]3c4[nH]c5cc(OC)ccc5c4CCN3C[C@@H]2C[C@H](OC(=O)/C=C\c2cc(OC)c(OC)c(OC)c2)[C@H]1OC,-25.6% [at 25.6 µM],
C[N+]1([O-])[C@H]2CC[C@H]1CC(OC(=O)[C@@H](CO)c1ccccc1)C2 (some centres not stated),-2.26% [at 11.4 µM],
COc1cc2c3cc1Oc1cc(ccc1O)C[C@@H]1c4c(cc(OC)c(O)c4Oc4cccc(c4)C[C@H]3N(C)CC2)CC[N+]1(C)C,-9.52% [at 25.6 µM],
Oc1ccc2c3c1O[C@H]1c4c(c5ccccc5n4Cc4ccccc4)C[C@]4(O)[C@H](C2)N(CC2CC2)CC[C@@]314,,10 µM (active)
Ic1cncc(OC[C@@H]2CCN2)c1,-28.9%,
CCS(=O)(=O)Nc1cccc(C(=C2CCCCC2)c2cnc[nH]2)c1,,0.316 µM (active)
N[C@H](C(=O)O)c1cc(=O)[nH]o1,-5.66%,
O=C(Nc1cccc2ccccc12)c1nn(C23CC4CC(CC(C4)C2)C3)cc1Br,inactive,

SMILES,"activity, negative = inhibition",AC50
CN(C)C(=O)Oc1ccc[n+](C)c1,0.854%,
Cc1[nH]c2ccc(O)cc2c1CCN,-14.9%,
COc1ccc(CCNc2cc(-c3ccccc3)nc3ncnn23)cc1,,5.62 µM (active)
NNC(N)=O,-9.12%,
N#CC(C#N)=Cc1cc(O)c(O)c(O)c1,,10 µM (active)
C[C@H]1CC[C@@]2(NC1)O[C@@H]1C[C@H]3[C@@H]4CC=C5C[C@@H](O)CC[C@]5(C)[C@@H]4CC[C@]3(C)[C@@H]1[C@@H]2C,5.49% [at 25.6 µM],
O=C(c1ccncc1)N1CCC2(CC1)CN(Cc1ccccc1)C2,,20 µM (active)
CCN(CCCl)Cc1ccccc1Br,-11.1%,
CCCCCCC[n+]1ccc(-c2cc[n+](CCCCCCC)cc2)cc1,-27.3%,
CN1Cc2c(ccc3c2OCO3)[C@@H]2[C@@H](O)Cc3cc4c(cc3[C@@H]21)OCO4,,5.01 µM (active)
Nc1nc(N)c(N=Nc2ccc([As](=O)(O)O)c(O)c2)c(N)n1,7% [at 11.4 µM],
CN1CCc2nc3sc(C(=O)NC(C)(C)C)c(N)c3cc2C1,-11.5% [at 2.29 µM],
C[As+](C)(c1ccc(Br)c([N+](=O)[O-])c1)c1ccc(Br)c([N+](=O)[O-])c1.O=[N+]([O-])O,-4.86% [at 11.4 µM],
O=C(Nc1ccc(C(F)(F)F)cc1)c1cccn(Cc2ccc3c(c2)OC(F)(F)O3)c1=O,-21.3%,
CCN(CC)CCn1ncc2c(N)ncnc21,-6.29% [at 11.4 µM],
O=[N+]([O-])c1ccc(N2CCNCC2)cc1NC1CC1,1.13% [at 2.29 µM],
O=C(O)CP(=O)(O)c1ccc(Cl)cc1,8.85%,
C1C[C@@H]2CN(CCCN3CCOCC3)[C@@H](C1)O2,-5.91% [at 11.4 µM],
Oc1ccc2c3c1O[C@H]1c4[nH]c5c(c4C[C@@]4(O)[C@@H](C2)N(CC2CC2)CC[C@]314)C[C@]1(O)[C@H]2Cc3ccc(O)c4c3[C@@]1(CCN2CC1CC1)[C@@H]5O4,inactive,
CC(=O)O[C@H]1C[C@@H](O[C@@H]2[C@H](C)O[C@H](O[C@@H]3[C@H](C)O[C@H](O[C@@H]4CC[C@@]5(C)[C@@H](CC[C@]6(C)[C@]5(C)C[C@H](O)[C@]5(C)[C@@H](C7=CC(=O)OC7)CC[C@@]56O)C4)C[C@@H]3O)C[C@@H]2O)O[C@@H](C)[C@H]1O[C@H]1O[C@@H](CO)[C@@H](O)[C@@H](O)[C@@H]1O,-1.51% [at 25.6 µM],
Cc1cc2c(C(F)(F)F)cc(=O)oc2c2c1NCCC2,-22.3%,
O=C(O)Cc1cccnc1C(=O)O,-4.82%,
O=C(O)[C@@H]1C[C@H]1[C@@H](NP(=O)(c1ccccc1)c1ccccc1)c1ccccc1,-0.397%,

SMILES,"activity, negative = inhibition",AC50
NO,4.33%,
Cc1cc(C)cc(NC(=S)NC2CC3CCC(C2)N3Cc2ccco2)c1 (configuration not stated),inactive,
C[C@H](c1ccccc1)N1CCN([C@@H](C)c2ccccc2)CC1,-13.4% [at 11.4 µM],
O=C1OC(=O)[C@@H]2[C@@H]1[C@@H]1CC[C@H]2O1,7.25%,
CN1[C@@H]2CC[C@H]1CC(O)C2 (some centres not stated),inactive,
C[C@@H]1[C@@H](C)N1C[C@H](O)Cn1ccnc1[N+](=O)[O-] (some centres not stated),-14.6% [at 11.4 µM],
CCC(CC)C(=O)NC1CCSC1=O (configuration not stated),10.8%,
C[C@@H]1O[C@H](OC2[C@@H](O)[C@H](O)C(O)[C@H](O)[C@H]2O)[C@@H](N)C[C@@H]1N=C(N)C(=O)O (some centres not stated),2.45% [at 11.4 µM],
COc1ccc2[nH]c(C(=O)c3ccccc3)cc2c1,,7.94 µM (active)
COc1ccc(C2NCc3ccc4c(c3-n3cccc32)OCO4)cc1OC (configuration not stated),,5.01 µM (active)
CS(=O)(=O)Nc1ccc(Cc2noc(-c3ccc4[nH]cc(CCN)c4c3)n2)cc1,,15.8 µM (active)
C[C@@H](COc1ccccc1)N(CCCl)Cc1ccccc1,-18.7% [at 25.6 µM],
OC1(c2ccc(F)cc2)CCNC1 (configuration not stated),-2.52%,
CC[C@@H]1CN2CCc3cc(OC)c(OC)cc3[C@H]2C[C@@H]1C[C@@H]1NCCc2cc(O)c(OC)cc21,2.41% [at 25.6 µM],
O=C1C=CC(=O)c2c1ccc1c2ccc2ccccc21,-24.8% [at 25.6 µM],
Cc1ccccc1-c1nc(CS(=O)CC(=O)N2CCC3(CC2)OCCO3)c(C)o1 (configuration not stated),18.8%,
O=c1cccc2n1CC1CNC[C@H]2C1,-25.1% [at 25.6 µM],
C=Cn1ccnc1P(=S)(c1nccn1C=C)C1CCCCC1,,1.26 µM (active)
C[C@@]12CCC(=O)C=C1C=C[C@H]1[C@H]3CC[C@](O)(CCC(=O)O)[C@]3(C)CC[C@@H]12,-2.78% [at 25.6 µM],
c1cc2cc(c1)C[n+]1ccc(c3ccccc31)NCc1ccc(cc1)CNc1cc[n+](c3ccccc13)C2,11.2%,
Cc1sc2ccccc2c1CC1=NCCN1,-5.52%,
